From PubChem BioAssay come the findings set out here.

Results filed as inconclusive are left out. The source made the active and inactive calls.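 The calls were made as follows, unless noted: active = inhibition above 54%, about 3 SD of non-fluorescent compounds; inactive = the rest.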

A short description of assay [1]: rapamycin-like changes in RPL19A-GFP expression – cell-based, S. cerevisiae, multiplex flow cytometry, primary screen (AID 1862; in the data active = percent of DMSO control GFP below about 86%;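 also: lower values mimic rapamycin by blocking the RPL19A rise seen in DMSO cells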). As to conditions: S. cerevisiae RPL19A-GFP strain, flow cytometry fluorescence, 3 h; at 10 µM; stronger effect = lower value. In general terms: Flow cytometry measures light scatter and fluorescence of single cells or particles in a stream.
Assay [2] in a line: TOR pathway GLN3 branch reporter MEP2-GFP changes – S. cerevisiae, multiplex flow cytometry, primary screen (AID 1867;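 active = GFP response, as percent of the DMSO control, above the screen-wide mean plus 3 SD, about 139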;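 also: median GFP channel fluorescence of barcode-gated MEP2-GFP cells measured by flow cytometry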). The following applies: S. cerevisiae MEP2-GFP strain, 3 h, at 10 µM, stronger effect = higher value, 100% means same as DMSO wells.
The nature of assay [3]: TOR pathway RTG branch CIT2 reporter changes – S. cerevisiae, GFP fusion, multiplex flow cytometry, primary screen (AID 1870;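 active = percent response above a set limit, the screen-wide mean plus 3 SD, cut at about 130% in these data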;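 also: barcoded CIT2-GFP strain pooled with four other GFP strains with rapamycin as positive control; median GFP fluorescence per well over plate mean of DMSO wells so 100% = DMSO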). The following applies: S. cerevisiae CIT2-GFP expression, 3 h, at 10 µM, stronger effect = higher value.
The nature of assay [4]: TOR pathway LAP4-GFP level changes – S. cerevisiae, multiplex flow cytometry, primary screen (AID 1873;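 active = GFP signal, as percent of the solvent control, above the screen mean plus 3 SD, about 149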). As to conditions: S. cerevisiae LAP4-GFP expression, 3 h, at 10 µM, stronger effect = higher value.
Assay [5] can be described thus: yeast AGP1-GFP level changes, GLN3 branch – cell-based, multiplex flow cytometry, S. cerevisiae, primary screen (AID 1887;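 active = GFP signal above the screen-wide mean plus 3 SD, that is over about 124.5% of the solvent control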;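 also: AGP1-GFP fusion strain of S. cerevisiae within a five-strain barcoded multiplex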). The following applies: 3 h, at 10 µM, stronger effect = higher value.
A short description of assay [6]: reduced mouse 2C T cell binding to pMHC/ICAM-1 vesicles – MLPCN validation set, flow cytometry, LFA-1/ICAM-1 modulator project, pilot screen (AID 2523;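 active = response below a set limit, under 55% cells CD8-positive and vesicle-bound, and CD8 cells' 90th-percentile brightness under 279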;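 as to vesicle binding response: mean PE anti-B7-1 fluorescence of CD8+ cells relative to row control; 100% = QL9-loaded vesicles with DMSO vehicle in the same plate row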). The following applies: 2C mouse CD8+ T cells, at 7 µM, stronger effect = lower value; double positive events: measured here: CD8+/vesicle+ event percentage.
For assay [7], the target named is Integrin beta-1 (Homo sapiens) + Integrin alpha-4 (Homo sapiens) (UniProt P13612+P05556). Nature of the assay: alpha4beta1 integrin LIBS antibody binding reduction – U937 cells, HUTS-21 mAb, flow cytometry, validation set, VLA-4 allosteric modulator project, pilot screen (AID 2674;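 active = inhibition above 50%, about 3 SD of the validation set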;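 also: antibody binding induced by the VLA-4 ligand LDV present at three times its Kd; 0% = LDV ligand with antibody and no compound and 100% = antibody without LDV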). As to conditions: HUTS-21 LIBS mAb binding, at 6.7 µM, stronger effect = higher value, binding induced by LDV ligand.
Sequence of Integrin beta-1 (Homo sapiens) + Integrin alpha-4 (Homo sapiens) (P05556 whole entry, looked up): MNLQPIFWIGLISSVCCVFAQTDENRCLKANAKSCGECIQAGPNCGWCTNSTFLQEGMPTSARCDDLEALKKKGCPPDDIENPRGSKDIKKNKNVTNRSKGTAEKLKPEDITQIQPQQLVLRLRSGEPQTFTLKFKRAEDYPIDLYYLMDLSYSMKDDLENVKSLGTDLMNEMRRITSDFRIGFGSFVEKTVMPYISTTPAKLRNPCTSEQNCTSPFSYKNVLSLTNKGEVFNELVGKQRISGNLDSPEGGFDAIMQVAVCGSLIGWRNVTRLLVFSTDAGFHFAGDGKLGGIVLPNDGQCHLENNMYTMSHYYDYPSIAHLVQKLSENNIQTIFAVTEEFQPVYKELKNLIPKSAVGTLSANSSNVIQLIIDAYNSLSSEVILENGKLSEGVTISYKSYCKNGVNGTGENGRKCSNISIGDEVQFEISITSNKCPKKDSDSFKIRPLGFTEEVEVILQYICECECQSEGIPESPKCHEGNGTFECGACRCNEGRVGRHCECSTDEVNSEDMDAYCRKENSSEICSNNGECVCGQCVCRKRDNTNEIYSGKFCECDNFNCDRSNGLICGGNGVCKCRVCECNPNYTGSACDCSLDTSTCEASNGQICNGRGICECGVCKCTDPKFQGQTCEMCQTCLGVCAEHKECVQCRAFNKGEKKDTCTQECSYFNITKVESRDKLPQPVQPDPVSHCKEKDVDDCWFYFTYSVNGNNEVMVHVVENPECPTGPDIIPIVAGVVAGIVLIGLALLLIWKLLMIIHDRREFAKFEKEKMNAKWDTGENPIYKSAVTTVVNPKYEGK
Sequence of Integrin beta-1 (Homo sapiens) + Integrin alpha-4 (Homo sapiens) (P13612 whole entry, looked up): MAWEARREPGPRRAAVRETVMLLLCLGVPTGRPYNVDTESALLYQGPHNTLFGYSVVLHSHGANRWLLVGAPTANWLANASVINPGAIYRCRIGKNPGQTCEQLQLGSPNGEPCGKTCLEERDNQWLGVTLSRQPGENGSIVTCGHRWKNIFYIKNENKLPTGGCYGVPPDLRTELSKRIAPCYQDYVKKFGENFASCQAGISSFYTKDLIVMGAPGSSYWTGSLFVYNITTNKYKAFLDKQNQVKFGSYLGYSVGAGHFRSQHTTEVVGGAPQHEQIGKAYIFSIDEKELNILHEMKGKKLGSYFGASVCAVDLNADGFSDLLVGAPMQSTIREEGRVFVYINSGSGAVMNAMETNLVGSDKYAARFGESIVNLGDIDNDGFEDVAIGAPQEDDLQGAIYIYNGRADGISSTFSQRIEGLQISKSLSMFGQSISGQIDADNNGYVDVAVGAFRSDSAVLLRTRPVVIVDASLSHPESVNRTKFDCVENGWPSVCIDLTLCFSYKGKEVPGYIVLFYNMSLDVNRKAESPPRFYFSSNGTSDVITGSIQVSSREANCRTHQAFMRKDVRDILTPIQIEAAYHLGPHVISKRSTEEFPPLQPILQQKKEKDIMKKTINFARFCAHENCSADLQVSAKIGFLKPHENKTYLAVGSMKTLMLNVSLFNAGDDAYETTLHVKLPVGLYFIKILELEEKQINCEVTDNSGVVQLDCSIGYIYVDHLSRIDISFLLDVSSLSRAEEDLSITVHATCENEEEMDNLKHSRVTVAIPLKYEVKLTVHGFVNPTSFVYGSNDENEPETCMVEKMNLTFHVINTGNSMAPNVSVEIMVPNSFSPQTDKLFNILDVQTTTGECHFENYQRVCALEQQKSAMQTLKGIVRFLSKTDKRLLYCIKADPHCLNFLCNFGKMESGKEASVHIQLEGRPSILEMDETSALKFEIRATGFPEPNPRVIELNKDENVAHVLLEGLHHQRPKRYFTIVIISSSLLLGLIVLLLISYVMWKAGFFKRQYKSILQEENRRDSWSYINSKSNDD

Assay [8] can be described thus: calorie-restriction mimetic ROS inhibitors, yeast – validation compound set, pilot screen (AID 2706;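 active = superoxide response below 65% of plate, a cut near 3 SD across the whole screen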;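 also: yeast exposed to compound for one week at 30 degrees C before staining; 100% = mean of all compound wells on the same plate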). The following applies: S. cerevisiae aging, superoxide DHE fluorescence; at 10 µM; stronger effect = lower value.
In assay [9] the target is Beta-adrenergic receptor kinase 1 (Homo sapiens) (UniProt P25098). The experiment in a line: GRK2 binders displacing RNA aptamer, biochemical, validation, human GRK2, bead flow cytometry (AID 488806;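 active = aptamer binding inhibition above 30%, about 3 SD of noise from non-fluorescent compounds; inactive = inhibition at or below 30%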). As to conditions: bead-bound GRK2, FAM-aptamer displacement, at 10 µM, stronger effect = higher value.
Sequence of Beta-adrenergic receptor kinase 1 (Homo sapiens) (P25098 whole entry, looked up): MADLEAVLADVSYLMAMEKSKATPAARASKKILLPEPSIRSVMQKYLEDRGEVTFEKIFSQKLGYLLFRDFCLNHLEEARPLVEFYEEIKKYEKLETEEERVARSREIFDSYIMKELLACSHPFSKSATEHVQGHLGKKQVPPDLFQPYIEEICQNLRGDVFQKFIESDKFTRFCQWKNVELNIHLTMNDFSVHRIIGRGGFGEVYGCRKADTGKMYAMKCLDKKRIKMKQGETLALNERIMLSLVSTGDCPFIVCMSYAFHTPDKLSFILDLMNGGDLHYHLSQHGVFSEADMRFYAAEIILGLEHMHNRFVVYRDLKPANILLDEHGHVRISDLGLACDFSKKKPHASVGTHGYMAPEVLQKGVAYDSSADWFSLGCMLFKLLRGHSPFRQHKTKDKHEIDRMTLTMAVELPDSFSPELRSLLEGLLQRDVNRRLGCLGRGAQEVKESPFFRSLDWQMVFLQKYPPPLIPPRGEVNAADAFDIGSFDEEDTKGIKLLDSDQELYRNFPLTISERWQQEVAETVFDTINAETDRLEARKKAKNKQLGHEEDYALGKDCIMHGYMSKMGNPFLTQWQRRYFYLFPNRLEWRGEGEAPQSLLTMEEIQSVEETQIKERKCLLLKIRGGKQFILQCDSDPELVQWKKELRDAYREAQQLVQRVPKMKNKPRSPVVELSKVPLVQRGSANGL
In assay [10] the target is Beta-2 adrenergic receptor (Homo sapiens) (UniProt P07550). Nature of the assay: agonist-induced loss of surface beta2AR – cell-based, FAP fluorogen, flow cytometry, validation set, pilot screen (AID 504459;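 active = percent response above 42, roughly 3 SD of non-fluorescent test compounds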;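 also: agonist-driven loss of surface beta2AR via internalization measured by FAP dye flow cytometry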). As to conditions: Am2.2-beta2AR cells, at 10 µM, stronger effect = higher value.
Sequence of Beta-2 adrenergic receptor (Homo sapiens) (P07550 whole entry, looked up): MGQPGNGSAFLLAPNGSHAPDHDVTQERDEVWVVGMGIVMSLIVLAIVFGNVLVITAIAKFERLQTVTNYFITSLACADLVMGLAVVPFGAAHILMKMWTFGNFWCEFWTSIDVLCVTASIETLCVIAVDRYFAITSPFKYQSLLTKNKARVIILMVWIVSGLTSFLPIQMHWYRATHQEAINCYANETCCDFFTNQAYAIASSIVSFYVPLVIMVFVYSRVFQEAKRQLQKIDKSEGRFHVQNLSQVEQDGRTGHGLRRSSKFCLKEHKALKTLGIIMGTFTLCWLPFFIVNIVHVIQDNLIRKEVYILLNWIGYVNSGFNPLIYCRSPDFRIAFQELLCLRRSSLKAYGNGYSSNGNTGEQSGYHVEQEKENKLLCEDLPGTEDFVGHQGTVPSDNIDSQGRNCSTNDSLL
Assay [11] addresses AP-2 complex subunit beta (Homo sapiens) (UniProt P63010). The experiment in a line: beta-arrestin/AP2 interaction blockers – biochemical, validation set, GST-AP2 beads, flow cytometry, pilot screen (AID 504541).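 Also: AP2 carries R879A mutation and is captured from E. coli lysate; bead-bound FITC arrestin peptide fluorescence measuring arrestin peptide binding to AP2; 0% = DMSO wells and 100% = excess unlabeled arrestin peptide control.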 The following applies: FITC arrestin peptide, at 10 µM, stronger effect = higher value, AP2 beta2 appendage fragment, R879A mutant.
Assay [12] in a line: cytosolic pH regulators acting via V-ATPase – S. cerevisiae, pHLuorin, HTS validation (AID 504600; in the data active = response above about 15%;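 also: plate controls were DMSO for no effect and reference compound for full effect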). The following applies: V-ATPase proton transport, at 10 µM, stronger effect = higher value.
Assay [13] relates to anti-desmoglein-3 scFv antibody binding to human DSG3. Nature of the assay: blockers of pathogenic pemphigus antibody–desmoglein-3 binding – biochemical, validation compound set, bead-based, flow cytometry, pilot screen (AID 588368;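 active = binding below the plate cutoff, the plate median minus 3 SD, with a reading above zero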;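 also: signal is the median channel fluorescence of bead-bound GFP antibody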). As to conditions: Protein G beads, DSG3-Fc, scFv-GFP binding, at 10 µM, stronger effect = lower value.
A short description of assay [14]: Nile Red efflux blockade in pump-expressing yeast – validation compound set, multiplex, phenotypic, pilot screen (AID 588506;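 active = efflux inhibition above 0.42, the validation set average plus 4 SD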;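 also: Nile Red retained in cells so higher fluorescence means more efflux inhibition; 0 = negative control wells and 1 = enniatin B 25 µM full block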). The following applies: S. cerevisiae pump-expressing triplex, Nile Red efflux flow cytometry; at 10 µM; stronger effect = higher value; the pumps come from Candida albicans.
For assay [15], the target named is ATP-binding cassette sub-family B member 6 (Homo sapiens) (UniProt Q9NP58). Nature of the assay: blockers of ABCB6-driven porphyrin uptake – K562-ABCB6 cells, flow cytometry, validation set, pilot screen (AID 588550;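 active = inhibition above the screen-wide mean plus 3 SD, about 51%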;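 also: 0% = DMSO wells and 100% = benzethonium chloride 70 µM positive control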). As to conditions: K562-ABCB6 porphyrin accumulation, 1 h, at 10 µM, stronger effect = higher value.
Sequence of ATP-binding cassette sub-family B member 6 (Homo sapiens) (Q9NP58 whole entry, looked up): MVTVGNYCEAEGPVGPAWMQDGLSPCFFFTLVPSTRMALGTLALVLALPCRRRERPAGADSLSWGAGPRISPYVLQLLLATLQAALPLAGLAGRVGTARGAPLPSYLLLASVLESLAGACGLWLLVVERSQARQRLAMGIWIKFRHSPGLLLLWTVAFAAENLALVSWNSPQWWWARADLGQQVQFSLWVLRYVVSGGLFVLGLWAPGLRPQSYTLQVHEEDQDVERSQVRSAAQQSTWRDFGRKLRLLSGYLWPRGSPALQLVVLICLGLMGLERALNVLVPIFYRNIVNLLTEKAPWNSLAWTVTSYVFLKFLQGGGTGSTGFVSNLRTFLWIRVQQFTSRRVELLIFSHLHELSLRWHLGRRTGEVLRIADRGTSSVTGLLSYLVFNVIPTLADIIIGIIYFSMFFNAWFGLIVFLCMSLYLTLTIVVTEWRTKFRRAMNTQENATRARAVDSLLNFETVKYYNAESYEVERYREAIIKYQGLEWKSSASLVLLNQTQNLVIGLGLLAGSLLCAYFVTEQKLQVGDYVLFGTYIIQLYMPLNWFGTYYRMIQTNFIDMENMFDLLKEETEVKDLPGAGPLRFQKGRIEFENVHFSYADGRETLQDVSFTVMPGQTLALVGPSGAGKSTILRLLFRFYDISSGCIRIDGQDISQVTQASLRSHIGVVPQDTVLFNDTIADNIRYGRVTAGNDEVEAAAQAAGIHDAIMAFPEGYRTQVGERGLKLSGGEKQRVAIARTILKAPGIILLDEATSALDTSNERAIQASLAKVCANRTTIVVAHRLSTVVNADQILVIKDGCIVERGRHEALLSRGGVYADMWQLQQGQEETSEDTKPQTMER
Assay [16] is described as follows: AML differentiation inducers, ER-HoxA9 marrow cells – cell-based, GFP/MAC1 double positive, flow cytometry, validation set, primary screen (AID 588685;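 active = differentiation response of at least 50%, scaled between solvent and reference control, from cells with both markers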;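 also: compound exposure lasts four days before antibody staining and flow analysis; 0% = DMSO wells and 100% = 5 µM fulvestrant positive control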). As to conditions: stronger effect = higher value, normalized: vehicle 0, fulvestrant 100.

Sequence of AP-2 complex subunit beta (Homo sapiens) (P63010 whole entry, looked up, the tested form may be a part, one chain of several): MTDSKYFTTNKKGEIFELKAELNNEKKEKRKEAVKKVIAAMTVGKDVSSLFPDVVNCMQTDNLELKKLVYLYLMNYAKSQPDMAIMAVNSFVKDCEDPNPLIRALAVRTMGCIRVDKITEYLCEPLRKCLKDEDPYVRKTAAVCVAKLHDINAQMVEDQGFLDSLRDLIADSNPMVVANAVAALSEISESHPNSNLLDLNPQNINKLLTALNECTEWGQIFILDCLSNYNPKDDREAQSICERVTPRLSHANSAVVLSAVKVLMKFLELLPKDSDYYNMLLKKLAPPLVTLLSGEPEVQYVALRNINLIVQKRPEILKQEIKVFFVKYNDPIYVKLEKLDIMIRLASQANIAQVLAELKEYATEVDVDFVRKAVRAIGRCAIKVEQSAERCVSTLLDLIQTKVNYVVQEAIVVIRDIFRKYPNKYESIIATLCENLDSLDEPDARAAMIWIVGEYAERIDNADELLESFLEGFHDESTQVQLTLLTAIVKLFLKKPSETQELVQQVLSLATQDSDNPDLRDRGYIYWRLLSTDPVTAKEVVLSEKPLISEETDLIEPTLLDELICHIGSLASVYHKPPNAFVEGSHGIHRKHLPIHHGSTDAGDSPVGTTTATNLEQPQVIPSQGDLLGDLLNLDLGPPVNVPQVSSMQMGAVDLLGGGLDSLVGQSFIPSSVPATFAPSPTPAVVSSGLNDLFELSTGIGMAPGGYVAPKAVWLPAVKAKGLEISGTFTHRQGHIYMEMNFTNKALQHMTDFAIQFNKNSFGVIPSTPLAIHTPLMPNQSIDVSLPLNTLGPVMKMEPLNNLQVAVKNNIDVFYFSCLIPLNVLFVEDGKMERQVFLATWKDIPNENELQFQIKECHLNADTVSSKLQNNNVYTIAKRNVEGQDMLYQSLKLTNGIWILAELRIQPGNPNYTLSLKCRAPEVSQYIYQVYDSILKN

For the compound `COc1cc(NS(=O)(=O)c2ccc(N)cc2)nc(OC)n1`, the percent of DMSO control GFP in assay [1] is 98.8% (inactive). Besides, the GFP response vs DMSO in assay [2] is 102% (inactive); in assay [4], 96.5% (inactive). In [3], the percent response of DMSO control is 105% (inactive). Besides, in assay [5], the GFP response, % of DMSO is 98.2% (inactive). The same compound registered a double positive events in assay [6] of 60.1%. For the same compound, the vesicle binding response in [6] is 102% (inactive). For the same compound, the inhibition (as a rule, the change of the read-out against control, counted positive when it falls) was -1.74% (inactive) in assay [7], 18.1% (inactive) in [11] and -1% (inactive) in assay [15]. The superoxide response (% of plate) in assay [8] was 113% (inactive). Moreover, the aptamer binding inhibition in [9] was 3% (inactive). The response in assay [10] was 1.82% (inactive); in assay [12], 0.53% (inactive). In addition, in assay [13], the binding (% of control) is 96.4% (inactive). The efflux inhibition (fraction of control) in assay [14] is 0.01 (inactive). The differentiation response in assay [16] was 14.9% (inactive).

For `COCCN(CCOC)Cc1c(C)[nH]c2c(C)c(C)ccc2c1=O`, in assay [1], the percent of DMSO control GFP was 103% (inactive). The GFP response vs DMSO is 108% (inactive) in [2] and 93.7% (inactive) in [4]. In [3], the percent response of DMSO control was 97.6% (inactive). Further, the GFP response, % of DMSO in assay [5] is 102% (inactive). Moreover, the double positive events in assay [6] is 63.2%. The vesicle binding response in assay [6] was 132% (inactive). The figures for the inhibition in assay [7], in assay [11] and in assay [15] were -2.43% (inactive), -8.42% (inactive) and -9% (inactive), respectively. For the same compound, the superoxide response (% of plate) in [8] is 99.3% (inactive). Further, the aptamer binding inhibition in assay [9] was 0% (inactive). The response in assay [10] was 4.86% (inactive); in assay [12], 5.64% (inactive). The binding (% of control) in assay [13] is 105% (inactive). Further, in assay [14], the efflux inhibition (fraction of control) was -0.29 (inactive). Besides, the differentiation response in [16] is -10.4% (inactive).

`COc1ccc(/C=C/C(=O)Nc2ccccc2C(=O)O)cc1OC`: in assay [1], the percent of DMSO control GFP is 111% (inactive). Moreover, the GFP response vs DMSO in assay [2] was 110% (inactive); in [4], 76.9% (inactive). Also, in [3], the percent response of DMSO control is 106% (inactive). The GFP response, % of DMSO in [5] is 99.5% (inactive). Also, the double positive events in assay [6] was found to be 60.2%. The vesicle binding response in [6] is 50.8% (inactive). In addition, the inhibition in assay [7] is -5.64% (inactive); in assay [11], -8.31% (inactive); in [15], 3% (inactive). Moreover, in assay [8], the superoxide response (% of plate) is 123% (inactive). Further, the aptamer binding inhibition in assay [9] was 3% (inactive). Besides, the response in assay [10] is 12.8% (inactive); in [12], 6.81% (inactive). Also, the binding (% of control) in [13] is 96.9% (inactive). Also, in assay [14], the efflux inhibition (fraction of control) was 0.02 (inactive). For the same compound, in assay [16], the differentiation response was -5.62% (inactive).

Take `C=CCC1(O)C(=O)N2C(=C1C(=O)N1CCOCC1)c1ccccc1CC2(C)C` (stereo not given): the percent of DMSO control GFP in [1] is 99.4% (inactive). Further, the GFP response vs DMSO in assay [2] was 108% (inactive); in assay [4] it was 95.3% (inactive). Besides, the percent response of DMSO control in assay [3] was 101% (inactive). For the same compound, the GFP response, % of DMSO in assay [5] was 99.9% (inactive). This compound also came in with a double positive events in assay [6] of 55.4%. Further, in [6], the vesicle binding response is 38.1% (inactive). Further, the inhibition is -2.53% (inactive) in [7], 23.5% (inactive) in assay [11] and -7% (inactive) in assay [15]. In assay [8], the superoxide response (% of plate) is 111% (inactive). In addition, the aptamer binding inhibition in assay [9] is 1% (inactive). Also, the response in assay [10] is -4.96% (inactive); in [12] it was -6.09% (inactive). The binding (% of control) in assay [13] was 95.5% (inactive). Further, in assay [14], the efflux inhibition (fraction of control) is 0.24 (inactive). The differentiation response in assay [16] is 0.24% (inactive).

Regarding `Cc1ccc2c(ccc(=S)n2C)c1`, the percent of DMSO control GFP in assay [1] is 103% (inactive). For the same compound, the figures for the GFP response vs DMSO in [2] and in assay [4] were 97.2% (inactive) and 93.3% (inactive), respectively. The percent response of DMSO control in assay [3] is 115% (inactive). In assay [5], the GFP response, % of DMSO was 102% (inactive). In assay [6], the double positive events is 54.1%. Besides, in [6], the vesicle binding response was 44.4% (active). The results for the inhibition in [7], in assay [11] and in [15] were 7.85% (inactive), -3.91% (inactive) and 19% (inactive), respectively. Further, the superoxide response (% of plate) in assay [8] is 87.8% (inactive). For the same compound, the aptamer binding inhibition in assay [9] was 4% (inactive). Further, the figures for the response in assay [10] and in assay [12] were -14% (inactive) and 0.7% (inactive), respectively. In addition, in assay [13], the binding (% of control) is 97.7% (inactive). Moreover, in [14], the efflux inhibition (fraction of control) was -0.01 (inactive). Also, in assay [16], the differentiation response was 1.22% (inactive).
